Test results taken from PubChem BioAssay (Tox21).
Activity calls are given as the source filed them. A call without a number means that no potency is given here. Calls come from the whole dose curve; as a rule, active = well fitted curve in the direction sought with a large enough effect in the repeat runs; inconclusive = weak or mixed curves; inactive = flat fitted curve, though single readings scatter.

Experiment: qHTS assay to test for compound auto fluorescence at 590 nm (red) in HEK293 cells (AID 720679)
Conditions: red autofluorescence 540/590 nm; series mostly up to 91.3 µM
How it was run: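 Red channel, Ex/Em 540/590nm; signal expressed as equivalency to Rose Bengal sodium. HEK293, 2,000 cells/well, 10% dialyzed FBS; 23 nL compound pinned after 4-5 hr attachment; overnight 37C/5% CO2 before reading.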
Potency is the fitted concentration of half-maximal effect; tags give direction and shape of the fitted curve or compound fluorescence and quenching.

| SMILES | fluorescence, % of fluorescent control | Potency |
| --- | --- | --- |
| O=C(O)[C@H](O)[C@@H](O)[C@H](O[C@@H]1O[C@H](CO)[C@H](O)[C@H](O)[C@H]1O)[C@H](O)CO | 0.434% [at 18.6 µM] (inactive) |  |
| Cc1c2ccccc2c(C)c2c1ccc1ccccc12 |  | inactive |
| NC[C@H]1O[C@H](O[C@H]2[C@H](O[C@@H]3O[C@H](CO)[C@@H](O)[C@H]3O)C(O)[C@H](N)C[C@@H]2N)[C@H](N)[C@@H](O)[C@@H]1O (stereo partly drawn) | 0.971% [at 18.6 µM] (inactive) |  |
| O=C(O)Cc1ccccc1Nc1c(Cl)cccc1Cl |  | inactive |
| CC(C)CCCCCOC(=O)CCS |  | inactive |
| COc1cc(/C=C/c2ccccc2)oc(=O)c1 |  | inactive |
| CCO[Si](OCC)(OCC)OCC |  | inactive |
| CCCCC(CC)COC(=O)CCCCC(=O)OCc1ccccc1 (stereo not drawn) |  | inactive |
| NC(=S)NC(N)=S |  | inactive |
| CC(=O)c1ccc(C(C)=O)cc1 |  | inactive |
| Cc1ccc(C(=O)O)cc1 |  | inactive |
| CCC(CC)(CC(=O)Nc1cccc(/C=C/c2nc(C3CCC3)cs2)c1)C(=O)O |  | inactive |
| CCOC(=O)NNc1ccc(N(CC)CC(C)O)nn1 (stereo not drawn) |  | inactive |
| C=CC(=O)Nc1cc2c(Nc3ccc(F)c(Cl)c3)ncnc2cc1OCCCN1CCOCC1 |  | inactive |
| CCN(CC)c1ccc2c(-c3ccc(S(=O)(=O)O)cc3S(=O)(=O)[O-])c3ccc(=[N+](CC)CC)cc-3oc2c1 |  | 0.501 µM [fluorescent] (active) |
| Cc1cccc2cccnc12 |  | inactive |
| c1ccsc1 |  | inactive |
| O=S(=O)(O)c1ccc(Nc2nc(Nc3ccc(/C=C/c4ccc(Nc5nc(Nc6ccc(S(=O)(=O)O)cc6)nc(N(CCO)CCO)n5)cc4S(=O)(=O)O)c(S(=O)(=O)O)c3)nc(N(CCO)CCO)n2)cc1 |  | inactive |
